Measurements taken from PubChem BioAssay (NCATS).
Results filed as inconclusive are left out. Calls of active or inactive are those of the source. The call rests on the fitted dose curve; in most records, active means well fitted inhibition curve with a large enough effect; inconclusive means small, poorly fitted or top-dose-only effect; inactive means no such curve, though single readings can be large or run the other way.

System: Zika virus NS2B-NS3 protease (linked)
Assay: 384 well plate NINDS AMC confirmatory qHTS for Zika virus inhibitors (AID 1347163); further: nearly all actives have a fitted effect of over 50% in size;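 on activity change, negative = inhibition: linked protease at 5 30 or 60 nM final depending on run; fluorescence of AMC released from Ac-VKTGKR-AMC peptide cleaved by the protease; top concentration of the series differs between compounds; 0% = no-inhibitor control and -100% = no-enzyme control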
Details: Recombinant NS2B-NS3 protease, Ac-VKTGKR-AMC fluorescence; series mostly up to 100 µM; activity change, negative = inhibition: at the top concentration
Method in brief: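 Linked NS2B-NS3 protease (final 5 nM, 30 nM or 60 nM) was preincubated with compounds (final up to 1 mM) for ~15 minutes. Ac-VKTGKR-AMC substrate (final 30 microM) then reacted for 25 minutes at room temperature in the dark. Fluorescence (ex 355/em 460 nm) was normalized to no-enzyme and no-inhibitor controls.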
Potency means the concentration at half of the fitted maximal effect.

| Structure (SMILES) | Potency | activity change, negative = inhibition |
| --- | --- | --- |
| O=C(Nc1ccc(/C=C/c2ccc(NC(=O)c3cc(S(=O)(=O)O)c4cccnc4c3O)cc2S(=O)(=O)O)c(S(=O)(=O)O)c1)c1cc(S(=O)(=O)O)c2cccnc2c1O | 44.7 µM (active) | – |
| O=C(O)c1cc(N(Cc2ccc(C3CCCCC3)cc2)C(=O)c2ccc(Oc3ccccc3)cc2)ccc1O | 1.41 µM (active) | – |
| O=C(O)c1cccc(-c2ccc(-c3cn(C(=O)N4CCCCC4Cc4ccccc4)nn3)cc2)c1 (stereo not drawn) | – | 228% (inactive) |
| N#Cc1ccc(N2N=C3c4ccc(C(=O)O)cc4CC[C@@H]3[C@@H]2C2CCCC2)cc1Cl | – | 2220% (inactive) |
| CC#C[C@@H](CC(=O)O)c1ccc(OCc2ccc(CN3CCC4(C=Cc5ccccc54)CC3)s2)cc1 | 5.01 µM (active) | – |
| COc1ccc(-c2ccccc2)cc1NS(=O)(=O)c1cc(Cl)cc(Cl)c1O | 4.47 µM (active) | – |
| O=C(O)c1ccc(N2C(=O)/C(=C/c3ccc(-c4ccc([N+](=O)[O-])cc4)o3)C=C2c2ccccc2)cc1 | 22.4 µM (active) | – |
| CC(C)(C)Sc1c(CC(C)(C)C(=O)O)n(Cc2ccc(Cl)cc2)c2ccc(OCc3ccc4ccccc4n3)cc12 | 14.1 µM (active) | – |
| CC#C[C@@H](CC(=O)O)c1ccc(OCc2cccc(-c3ccc(C(F)(F)F)cc3)c2)cc1 | – | 85.7% (inactive) |
| O=C(O)c1ccc(S(=O)(=O)N(Cc2ccc(OC(F)(F)F)cc2)c2ncc(C(F)(F)F)cc2Cl)cc1 | 2.51 µM (active) | – |
| Oc1cccc(-c2c3nc(c(-c4cccc(O)c4)c4ccc([nH]4)c(-c4cccc(O)c4)c4nc(c(-c5cccc(O)c5)c5ccc2[nH]5)CC4)C=C3)c1 | 3.16 µM (active) | – |
| O=C(Nc1ccc(-c2ccc(Cl)c(Cl)c2)cc1)C1=C(O)c2ccccc2S(=O)(=O)N1 | – | 511% (inactive) |
| Cc1noc(-c2ccc(-c3ccc(CC(=O)O)cc3)cc2)c1NC(=O)O[C@H](C)c1ccccc1Cl | 20 µM (active) | – |
| CC(O)(C(=O)O)C1CCC2(C)C1CCC1(C)C2CCC2C3(C)CCC(O)C(C)(COC4OC(CO)C(O)C(O)C4O)C3CCC21C (stereo not drawn) | 39.8 µM (active) | – |

System: Zika virus NS2B-NS3 protease (linked construct)
Assay: 384 well plate NINDS Rhodamine confirmatory qHTS for Zika virus inhibitors (AID 1347164);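 further: fluorescence from protease cleavage of Ac-LKRR-rhodamine 110 substrate; nearly all actives have a fitted effect of over 65% in size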;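 on activity change, negative = inhibition: top concentration of the series differs between compounds; plate controls were no-inhibitor control for no effect and no-enzyme control for full effect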
Details: rhodamine-110 peptide substrate fluorescence; series mostly up to 100 µM; activity change, negative = inhibition: at the top concentration
Method in brief: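 Fluorescence at 485/538 nm was measured 25 minutes after adding 10 microM Ac-LKRR-Rd substrate, in the dark at room temperature. The protease (5, 30 or 60 nM final) had been preincubated ~15 minutes with compound; aprotinin as control.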

| Structure (SMILES) | Potency | activity change, negative = inhibition |
| --- | --- | --- |
| O=C(Nc1ccc(/C=C/c2ccc(NC(=O)c3cc(S(=O)(=O)O)c4cccnc4c3O)cc2S(=O)(=O)O)c(S(=O)(=O)O)c1)c1cc(S(=O)(=O)O)c2cccnc2c1O | 15.8 µM (active) | – |
| O=C(O)c1cc(N(Cc2ccc(C3CCCCC3)cc2)C(=O)c2ccc(Oc3ccccc3)cc2)ccc1O | – | -296% (inactive) |
| O=C(O)c1cccc(-c2ccc(-c3cn(C(=O)N4CCCCC4Cc4ccccc4)nn3)cc2)c1 (stereo not drawn) | – | -264% (inactive) |
| N#Cc1ccc(N2N=C3c4ccc(C(=O)O)cc4CC[C@@H]3[C@@H]2C2CCCC2)cc1Cl | 4.47 µM (active) | – |
| COc1ccc(-c2ccccc2)cc1NS(=O)(=O)c1cc(Cl)cc(Cl)c1O | 4.47 µM (active) | – |
| O=C(O)c1ccc(N2C(=O)/C(=C/c3ccc(-c4ccc([N+](=O)[O-])cc4)o3)C=C2c2ccccc2)cc1 | – | -670% (inactive) |
| O=S(=O)(Nc1cc(Cl)c(Oc2cnc3ccccc3c2)c(Cl)c1)c1ccc(Cl)cc1Cl | 2.51 µM (active) | – |
| CC(C)(C)Sc1c(CC(C)(C)C(=O)O)n(Cc2ccc(Cl)cc2)c2ccc(OCc3ccc4ccccc4n3)cc12 | – | -308% (inactive) |
| CC#C[C@@H](CC(=O)O)c1ccc(OCc2cccc(-c3ccc(C(F)(F)F)cc3)c2)cc1 | 5.62 µM (active) | – |
| CC(C)C[C@H](C(=O)O)c1cc(-c2ccc(C(F)(F)F)cc2)cc(-c2ccc(C(F)(F)F)cc2)c1 | – | -65.1% (inactive) |
| O=C(Nc1ccc(-c2ccc(Cl)c(Cl)c2)cc1)C1=C(O)c2ccccc2S(=O)(=O)N1 | 44.7 µM (active) | – |
| Cc1noc(-c2ccc(-c3ccc(CC(=O)O)cc3)cc2)c1NC(=O)O[C@H](C)c1ccccc1Cl | 7.94 µM (active) | – |
| CC(O)(C(=O)O)C1CCC2(C)C1CCC1(C)C2CCC2C3(C)CCC(O)C(C)(COC4OC(CO)C(O)C(O)C4O)C3CCC21C (stereo not drawn) | 12.6 µM (active) | – |
| CCCCCc1ccc(/C=C/C(=O)Nc2cc(Cl)ccc2C(=O)O)cc1 | 22.4 µM (active) | – |
